Measurements reported in the supplement of paper PMC11001985.
Unmarked numbers belong to inactive results.

compound: C#CCNC(=O)CCSSCCC(=O)NCCc1ccc(C=O)c(C=O)c1; assay: lysine labeling ratio R10:1 (500 µM / 50 µM probe), SILAC-ABPP in living cells; higher = lower intrinsic lysine reactivity toward the probe, active = 2 or less; details: HeLa; probe concentrations 500 vs 50 µM
Procedure, shortened: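 SILAC light and heavy living HeLa cells in PBS at room temperature were labelled with 50 µM or 500 µM of an alkyne-tagged, disulfide-linked lysine probe, with forward and reverse label swaps. Mixed lysates were clicked to biotin-azide, trypsin-digested, captured on neutravidin, DTT-released, alkylated and analysed by LC-MS/MS on a TIMS-TOF Pro. R is the filtered median high-probe/low-probe MS1 peptide ratio per lysine, then the median across forward and reverse replicates. Ratios are capped at 20.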

UniProt P00533, sequence (P00533 whole entry): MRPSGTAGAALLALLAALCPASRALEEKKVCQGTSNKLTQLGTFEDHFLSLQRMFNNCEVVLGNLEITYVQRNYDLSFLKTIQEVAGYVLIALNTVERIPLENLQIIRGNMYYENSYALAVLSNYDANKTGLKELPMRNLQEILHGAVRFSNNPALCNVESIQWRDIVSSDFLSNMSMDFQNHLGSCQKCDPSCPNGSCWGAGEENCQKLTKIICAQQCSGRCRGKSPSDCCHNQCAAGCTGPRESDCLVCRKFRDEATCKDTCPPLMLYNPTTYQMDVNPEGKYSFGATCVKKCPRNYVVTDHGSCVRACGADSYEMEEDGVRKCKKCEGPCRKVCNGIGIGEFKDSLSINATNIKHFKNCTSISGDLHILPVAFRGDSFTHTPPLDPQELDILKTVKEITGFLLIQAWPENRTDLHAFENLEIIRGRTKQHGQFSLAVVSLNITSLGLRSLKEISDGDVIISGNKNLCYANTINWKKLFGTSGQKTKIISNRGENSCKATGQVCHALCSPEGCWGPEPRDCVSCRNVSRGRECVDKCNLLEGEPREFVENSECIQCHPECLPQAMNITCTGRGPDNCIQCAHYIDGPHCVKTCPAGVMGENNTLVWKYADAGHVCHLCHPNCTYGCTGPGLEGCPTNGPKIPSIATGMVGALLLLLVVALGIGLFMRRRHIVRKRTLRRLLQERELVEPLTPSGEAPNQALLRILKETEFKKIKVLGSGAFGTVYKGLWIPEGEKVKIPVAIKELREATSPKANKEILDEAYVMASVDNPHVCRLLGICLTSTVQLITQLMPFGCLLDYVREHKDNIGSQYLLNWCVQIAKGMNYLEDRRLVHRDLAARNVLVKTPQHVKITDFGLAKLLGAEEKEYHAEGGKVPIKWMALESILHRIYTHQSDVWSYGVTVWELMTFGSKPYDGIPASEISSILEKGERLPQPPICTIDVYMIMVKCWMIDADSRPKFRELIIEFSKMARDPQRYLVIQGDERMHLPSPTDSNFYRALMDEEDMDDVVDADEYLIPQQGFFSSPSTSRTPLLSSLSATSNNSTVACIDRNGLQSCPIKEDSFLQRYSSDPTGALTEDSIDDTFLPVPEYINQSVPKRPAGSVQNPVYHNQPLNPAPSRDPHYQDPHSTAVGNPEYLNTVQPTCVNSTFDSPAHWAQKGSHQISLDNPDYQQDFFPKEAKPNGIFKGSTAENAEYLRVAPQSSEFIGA
UniProt Q99985, sequence (Q99985 whole entry): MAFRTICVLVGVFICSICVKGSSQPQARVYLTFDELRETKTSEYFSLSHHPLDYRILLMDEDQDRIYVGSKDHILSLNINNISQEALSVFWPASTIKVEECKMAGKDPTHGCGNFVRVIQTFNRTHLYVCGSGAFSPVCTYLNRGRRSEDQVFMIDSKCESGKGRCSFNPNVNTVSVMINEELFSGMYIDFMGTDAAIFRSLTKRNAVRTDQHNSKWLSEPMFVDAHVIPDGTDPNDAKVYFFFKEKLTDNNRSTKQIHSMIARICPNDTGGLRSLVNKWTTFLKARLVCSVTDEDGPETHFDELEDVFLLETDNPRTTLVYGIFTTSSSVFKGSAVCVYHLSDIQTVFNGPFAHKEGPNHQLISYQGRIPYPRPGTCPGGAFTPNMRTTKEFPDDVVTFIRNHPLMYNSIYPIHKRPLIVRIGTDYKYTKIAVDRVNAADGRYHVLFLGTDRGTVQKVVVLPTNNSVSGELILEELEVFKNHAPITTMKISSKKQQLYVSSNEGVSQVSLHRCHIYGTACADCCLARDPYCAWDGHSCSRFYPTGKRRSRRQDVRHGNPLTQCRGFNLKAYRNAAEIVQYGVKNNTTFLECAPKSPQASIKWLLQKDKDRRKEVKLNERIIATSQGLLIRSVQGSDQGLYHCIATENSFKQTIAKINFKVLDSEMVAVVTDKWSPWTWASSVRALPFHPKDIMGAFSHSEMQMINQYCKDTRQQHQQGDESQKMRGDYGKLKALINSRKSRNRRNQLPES
UniProt P14618, sequence (P14618 whole entry, looked up): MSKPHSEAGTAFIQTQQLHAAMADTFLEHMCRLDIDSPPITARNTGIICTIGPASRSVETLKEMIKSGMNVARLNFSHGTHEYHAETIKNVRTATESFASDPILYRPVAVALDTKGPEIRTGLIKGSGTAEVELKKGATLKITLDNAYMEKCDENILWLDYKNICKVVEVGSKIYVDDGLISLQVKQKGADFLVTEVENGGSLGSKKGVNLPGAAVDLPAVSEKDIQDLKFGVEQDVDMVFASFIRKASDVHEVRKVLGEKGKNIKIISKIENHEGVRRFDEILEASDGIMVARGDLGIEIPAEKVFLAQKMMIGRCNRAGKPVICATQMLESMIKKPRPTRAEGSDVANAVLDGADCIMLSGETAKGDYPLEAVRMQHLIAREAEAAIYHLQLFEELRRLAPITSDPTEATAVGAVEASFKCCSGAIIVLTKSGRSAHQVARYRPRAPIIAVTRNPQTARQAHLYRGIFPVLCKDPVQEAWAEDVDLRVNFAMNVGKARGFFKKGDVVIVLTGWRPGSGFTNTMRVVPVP
UniProt P20908, sequence (P20908 whole entry): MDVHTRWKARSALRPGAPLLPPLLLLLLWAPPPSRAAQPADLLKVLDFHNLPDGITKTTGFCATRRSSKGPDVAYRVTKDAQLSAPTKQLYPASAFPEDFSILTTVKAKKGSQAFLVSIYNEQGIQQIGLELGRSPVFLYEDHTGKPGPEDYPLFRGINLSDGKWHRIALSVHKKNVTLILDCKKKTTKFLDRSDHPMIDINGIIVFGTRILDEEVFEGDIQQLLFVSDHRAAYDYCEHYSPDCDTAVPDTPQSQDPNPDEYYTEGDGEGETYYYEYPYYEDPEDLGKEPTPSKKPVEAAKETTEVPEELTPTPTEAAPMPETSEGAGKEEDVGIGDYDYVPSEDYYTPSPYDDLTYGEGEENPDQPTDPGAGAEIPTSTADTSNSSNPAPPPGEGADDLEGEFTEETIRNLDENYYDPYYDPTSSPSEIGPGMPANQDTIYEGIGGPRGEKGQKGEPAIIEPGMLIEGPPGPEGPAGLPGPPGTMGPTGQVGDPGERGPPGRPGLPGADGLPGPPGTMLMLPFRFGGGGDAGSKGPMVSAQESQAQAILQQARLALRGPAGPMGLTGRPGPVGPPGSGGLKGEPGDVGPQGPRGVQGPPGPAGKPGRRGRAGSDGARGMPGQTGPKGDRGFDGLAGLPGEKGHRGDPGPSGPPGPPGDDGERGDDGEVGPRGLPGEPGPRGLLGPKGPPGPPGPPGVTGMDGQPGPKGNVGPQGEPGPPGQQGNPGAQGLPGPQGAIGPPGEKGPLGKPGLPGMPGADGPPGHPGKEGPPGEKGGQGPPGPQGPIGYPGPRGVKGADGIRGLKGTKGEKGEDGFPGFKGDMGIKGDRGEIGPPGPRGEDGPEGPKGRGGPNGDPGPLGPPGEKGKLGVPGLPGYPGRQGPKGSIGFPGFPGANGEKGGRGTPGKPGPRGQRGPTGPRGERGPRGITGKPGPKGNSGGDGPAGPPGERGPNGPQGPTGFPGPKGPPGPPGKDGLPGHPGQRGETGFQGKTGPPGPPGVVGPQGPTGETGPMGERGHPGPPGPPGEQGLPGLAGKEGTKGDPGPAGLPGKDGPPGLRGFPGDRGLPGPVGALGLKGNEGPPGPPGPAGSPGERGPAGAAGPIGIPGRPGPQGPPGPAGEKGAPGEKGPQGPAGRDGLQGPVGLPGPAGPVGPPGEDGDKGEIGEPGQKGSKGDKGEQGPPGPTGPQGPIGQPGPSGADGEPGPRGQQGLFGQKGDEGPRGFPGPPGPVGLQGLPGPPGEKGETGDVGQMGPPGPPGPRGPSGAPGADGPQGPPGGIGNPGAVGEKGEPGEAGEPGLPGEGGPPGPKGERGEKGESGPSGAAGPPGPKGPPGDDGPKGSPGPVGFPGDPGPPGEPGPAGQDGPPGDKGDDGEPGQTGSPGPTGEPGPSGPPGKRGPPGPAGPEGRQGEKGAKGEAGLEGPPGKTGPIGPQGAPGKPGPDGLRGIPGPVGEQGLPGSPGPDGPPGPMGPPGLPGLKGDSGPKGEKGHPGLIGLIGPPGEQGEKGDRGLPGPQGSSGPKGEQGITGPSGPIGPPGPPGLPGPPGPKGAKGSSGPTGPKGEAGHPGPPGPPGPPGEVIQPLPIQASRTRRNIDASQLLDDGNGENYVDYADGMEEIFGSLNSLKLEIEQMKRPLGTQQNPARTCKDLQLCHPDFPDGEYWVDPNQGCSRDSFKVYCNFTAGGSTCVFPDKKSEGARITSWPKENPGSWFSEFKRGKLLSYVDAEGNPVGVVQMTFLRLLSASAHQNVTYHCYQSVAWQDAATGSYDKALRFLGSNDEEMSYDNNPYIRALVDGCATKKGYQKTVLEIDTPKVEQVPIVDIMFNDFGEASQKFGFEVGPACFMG
UniProt P07237, sequence (P07237 whole entry, looked up): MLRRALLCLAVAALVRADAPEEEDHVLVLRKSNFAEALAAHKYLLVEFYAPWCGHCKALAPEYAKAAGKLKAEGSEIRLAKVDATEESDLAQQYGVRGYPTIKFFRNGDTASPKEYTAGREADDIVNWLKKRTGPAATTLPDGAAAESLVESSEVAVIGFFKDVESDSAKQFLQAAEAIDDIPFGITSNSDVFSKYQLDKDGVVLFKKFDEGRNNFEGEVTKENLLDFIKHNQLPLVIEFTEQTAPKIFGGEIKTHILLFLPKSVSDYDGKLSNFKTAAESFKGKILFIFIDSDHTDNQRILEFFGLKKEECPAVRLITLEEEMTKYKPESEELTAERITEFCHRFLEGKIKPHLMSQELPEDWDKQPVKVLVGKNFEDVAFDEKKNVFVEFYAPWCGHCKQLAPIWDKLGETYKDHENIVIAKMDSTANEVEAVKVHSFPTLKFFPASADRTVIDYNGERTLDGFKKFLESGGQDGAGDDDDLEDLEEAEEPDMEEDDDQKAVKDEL
UniProt P22061, sequence (P22061 whole entry): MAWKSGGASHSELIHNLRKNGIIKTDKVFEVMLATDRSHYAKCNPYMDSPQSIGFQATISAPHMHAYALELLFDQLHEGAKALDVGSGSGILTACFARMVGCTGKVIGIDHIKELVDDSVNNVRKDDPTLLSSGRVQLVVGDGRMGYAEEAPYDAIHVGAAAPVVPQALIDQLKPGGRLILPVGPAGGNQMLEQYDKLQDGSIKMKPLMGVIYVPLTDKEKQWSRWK

Target	lysine labeling ratio R10:1
ENG (lysine site: K513) (UniProt P17813)	4.09
TFRC (lysine site: K693) (UniProt P02786)	5.63
P4HB (lysine site: K328) (UniProt P07237)	1.54 (active)
PCMT1 (lysine site: K125) (UniProt P22061)	1.38 (active)
UniProt P62277 (lysine site: K70)	6.69
EDIL3 (lysine site: K444) (UniProt O43854)	3.53
HNRNPA2B1 (lysine site: K173) (UniProt P22626)	7.67
COL5A1 (lysine site: K605) (UniProt P20908)	2.05
SEMA3C (lysine site: K547) (UniProt Q99985)	2.69
CACNA2D1 (lysine site: K146) (UniProt P54289)	5.1
LAMA5 (lysine site: K2481) (UniProt O15230)	1.15 (active)
SCAMP3 (lysine site: K102) (UniProt O14828)	1.06 (active)
HSPA9 (lysine site: K76) (UniProt P38646)	3.36
UniProt Q9UHI8 (lysine site: K655)	2.17
DDX3X (lysine site: K66) (UniProt O00571)	1.78 (active)
UniProt P62269 (lysine site: K106)	1.85 (active)
KTN1 (lysine site: K617) (UniProt Q86UP2)	1.17 (active)
UniProt P14618 (lysine site: K66)	1.62 (active)
DDX5 (lysine site: K284) (UniProt P17844)	0.51 (active)
EGFR (lysine site: K226) (UniProt P00533)	11
HSPD1 (lysine site: K364) (UniProt P10809)	2.45
UniProt Q15149 (lysine site: K3685)	6.03
HMOX1 (lysine site: K243) (UniProt P09601)	1.07 (active)
